Where “and” joins values, the source holds several entries; their conditions need not be identical. Equal values may be shown once. The campaign covered roughly 5,500 compounds. About 2,000 (36%) were called active. Another 18% or so got no clear call; they are omitted. Rule as the data show it: active = normalized growth mostly below about 0.91 (no sharp cut-off); inconclusive = no clear call, values can overlap the other calls; inactive = mostly above about 0.92. Some of the results follow.
Assay: chemical genetic growth profiling, strain panel (AID 1159580);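 also: tested at 20 µM; growth read once vehicle control cultures reached saturation at 30 °C; 1 = growth at the plate median or of vehicle wells; lower values mean less growth of the strain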
Conditions: S. cerevisiae deletion strains, growth OD

Measured: normalized growth

COP(=O)(OC)OC=C(Cl)Cl
inactive: locus YAL013W, strain DEP1, hits give low values 0.997 | locus YAL021C, strain ccr4, hits give low values 0.988 | locus YAL026C, strain drs2, hits give low values 0.993 | locus YAL030W, strain snc1, hits give low values 1 | locus YBL061C, strain skt5, hits give low values 0.984 | locus YBR009C, strain hhf1, hits give low values 0.991 | locus YBR021W, strain FUR4, hits give low values 1.05 | locus YBR023C, strain chs3, hits give low values 0.995 | locus YBR171W, strain sec66, hits give low values 1.01 | locus YBR229C, strain ROT2, hits give low values 0.965 | locus YBR231C, strain swc5, hits give low values 0.999 | locus YBR279W, strain paf1, hits give low values 0.992 | locus YCL011C, strain gbp2, hits give low values 0.994 | locus YCL016C, strain dcc1, hits give low values 1.01 | locus YCL029C, strain bik1, hits give low values 0.98 | locus YCL061C, strain MRC1, hits give low values 0.991 | locus YCL069W, strain vba3, hits give low values 1 | locus YCR088W, strain abp1, hits give low values 1 | locus YDL005C, strain med2, hits give low values 0.997 | locus YDL035C, strain GPR1, hits give low values 0.977 | locus YDL040C, strain nat1, hits give low values 0.989 | locus YDL074C, strain BRE1, hits give low values 0.957 | locus YDL101C, strain DUN1, hits give low values 0.964 | locus YDL134C, strain PPH21, hits give low values 0.983 | locus YDL185W, strain tfp1, hits give low values 0.947 | locus YDL192W, strain arf1, hits give low values 0.983 | locus YDR001C, strain nth1, hits give low values 0.998 | locus YDR069C, strain doa4, hits give low values 0.975 | locus YDR101C, strain arx1, hits give low values 0.986 | locus YDR137W, strain rgp1, hits give low values 0.982 | locus YDR150W, strain NUM1, hits give low values 0.985 | locus YDR159W, strain sac3, hits give low values 0.965 | locus YDR162C, strain NBP2, hits give low values 0.981 | locus YDR195W, strain ref2 0.933 | locus YDR297W, strain sur2, hits give low values 0.99 | locus YDR318W, strain mcm21, hits give low values 0.983 | locus YDR334W, strain swr1, hits give low values 1.01 | locus YDR335W, strain msn5, hits give low values 0.995 | locus YDR388W, hits give low values 0.995 | locus YDR392W, strain spt3, hits give low values 1 | locus YDR502C, strain sam2, hits give low values 0.993 | locus YEL003W, strain gim4, hits give low values 0.991 | locus YEL037C, strain rad23, hits give low values 0.986 | locus YEL061C, strain CIN8 (second series), hits give low values 0.984 | locus YEL061C, strain CIN8, hits give low values 0.989 | locus YER015W, strain faa2, hits give low values 0.982 | locus YER016W, strain bim1, hits give low values 0.99 | locus YER110C, hits give low values 0.969 | locus YER111C, strain swi4, hits give low values 0.989 | locus YER155C, strain BEM2 (second series), hits give low values 0.998 | locus YER155C, strain BEM2, hits give low values 0.991 | locus YER167W, strain BCK2, hits give low values 0.988 | locus YFR010W, strain ubp6, hits give low values 0.994 | locus YGL078C, strain dbp3, hits give low values 0.986 | locus YGL086W, strain mad1, hits give low values 0.994 | locus YGL167C, strain pmr1, hits give low values 0.994 | locus YGL173C, strain kem1, hits give low values 0.986 | locus YGL227W, strain vid30, hits give low values 0.991 | locus YGL240W, strain doc1, hits give low values 0.978 | locus YGL248W, strain PDE1, hits give low values 0.982 | locus YGL253W, strain hxk2, hits give low values 0.998 | locus YGR078C, strain PAC10, hits give low values 0.989 | locus YGR135W, strain pre9, hits give low values 0.993 | locus YGR229C, strain SMI1, hits give low values 1.01 | locus YGR252W, strain gcn5, hits give low values 0.998 | locus YHR013C, strain ard1, hits give low values 0.974 | locus YHR027C, strain rpn1, hits give low values 1.01 | locus YHR030C, strain SLT2, hits give low values 1.01 and 1.02 | locus YHR079C, strain IRE1 (second series), hits give low values 0.982 | locus YHR079C, strain IRE1, hits give low values 1.05 | locus YHR094C, strain hxt1, hits give low values 0.993 | locus YHR129C, strain ARP1, hits give low values 0.976 | locus YHR142W, strain chs7, hits give low values 0.989 | locus YHR200W, strain rpn10, hits give low values 0.989 | locus YIL066C, strain RNR3, hits give low values 1 | locus YIL073C, strain SPO22, hits give low values 1.06 | locus YIL125W, strain kgd1, hits give low values 0.98 | locus YIR030C, strain dcg1, hits give low values 0.988 | locus YJL092W, strain hpr5, hits give low values 1 | locus YJL095W, strain BCK1 (second series), hits give low values 0.996 | locus YJL095W, strain BCK1, hits give low values 1.01 and 1.03 | locus YJL115W, strain asf1, hits give low values 0.998 | locus YJL129C, strain trk1, hits give low values 1.01 | locus YJL134W, strain LCB3, hits give low values 1 | locus YJL154C, strain vps35, hits give low values 0.997 | locus YJL164C, strain tpk1, hits give low values 0.992 | locus YJL166W, strain qcr8, hits give low values 0.992 | locus YJL168C, strain set2, hits give low values 0.981 | locus YJL187C, strain SWE1 (second series), hits give low values 0.976 | locus YJL187C, strain SWE1, hits give low values 1 | locus YJR043C, strain POL32, hits give low values 0.988 | locus YJR066W, strain TOR1, hits give low values 0.981

Source: PubChem BioAssay AID1159580 (chemical genetic matrix, 2015)
